Source: PubChem BioAssay (NCI)
Compounds without any hit were thinned out: in the full panel of roughly 79,000, 15% have a hit. No stated cut-off is given here; in the data, active means growth inhibition above about 70%; inactive means the rest.

Key:
[1] = NCI Yeast Anticancer Drug Screen. Data for the rad50 strain (AID 155);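 further: 0% = growth of vehicle-only cultures of the same strain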; settings: S. cerevisiae rad50 strain growth inhibition; at 50.0 µM; active compounds read high
In short: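 A DNA repair-deficient yeast mutant serves as the test organism; compound-induced growth inhibition is calculated against vehicle-treated cells.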

[2] = NCI Yeast Anticancer Drug Screen. Data for the mec2-1 strain (AID 157); settings: S. cerevisiae mec2-1 strain, at 50.0 µM, active compounds read high
In short: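 Using mec2-1 yeast: add compound, measure growth, express inhibition versus vehicle-treated cultures.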

[3] = NCI Yeast Anticancer Drug Screen. Data for the sgs1 mgt1 strain (AID 161);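 further: 0% = growth of cultures given vehicle only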; settings: S. cerevisiae sgs1 mgt1 strain, at 50.0 µM, active compounds read high
In short: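 This yeast growth screen uses a strain with defined DNA-repair lesions; compound-treated growth is compared with vehicle-treated growth.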

[4] = NCI Yeast Anticancer Drug Screen. Data for the cln2 rad14 strain (AID 165);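 further: 0% = growth equal to vehicle treated cultures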; settings: S. cerevisiae cln2 rad14 strain, at 50.0 µM, active compounds read high
In short: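 Yeast strain cln2 rad14, bearing defects in cell cycle control and DNA repair, serves as the test system; values reflect growth inhibition compared with vehicle.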

[5] = NCI Yeast Anticancer Drug Screen. Data for the bub3 strain (AID 167); settings: S. cerevisiae bub3 mutant strain, at 50.0 µM, active compounds read high
In short: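 Inhibition values come from growth of compound-treated mutant yeast normalised to vehicle-treated controls.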

[6] = NCI Yeast Anticancer Drug Screen. Data for the mlh1 rad18 strain (AID 175); settings: S. cerevisiae mlh1 rad18 strain growth inhibition; at 50.0 µM; active compounds read high
In short: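 Steps: expose repair-defective yeast to compound; measure growth; express inhibition against vehicle-treated controls.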

Measured: growth inhibition

C[n+]1cccc2cc(Br)ccc21
inactive: [1] -5.3% | [2] -8.6% | [3] -13.2% | [4] 9.7% | [5] 11.6% | [6] -15.5%

O=C(O)CCC(=O)c1ccc(O)cc1
inactive: [1] -0.2% | [2] -27% | [3] -7.1% | [4] -14.7% | [5] -14% | [6] 13.6%

O=C(O)C(CCOc1ccccc1)CCOc1ccccc1
inactive: [1] 0.7% | [2] -15.2% | [3] 3.5% | [4] -10.4% | [5] -9.15% | [6] -26.3%

COc1cc(C=O)ccc1OC(=O)Nc1ccc(F)c([N+](=O)[O-])c1
inactive: [1] 0.8% | [2] 30.4% | [3] 19.1% | [4] -2.45% | [5] 28.1% | [6] 14.7%

O=C1c2ccccc2C(=O)N1CNc1cccc(NCN2C(=O)c3ccccc3C2=O)c1
inactive: [1] -3.9% | [2] -11.7% | [3] -9.75% | [4] 16.1% | [5] 1.2% | [6] -2.15%

O=S(=O)(c1ccccc1)N1CCCCN(S(=O)(=O)c2ccccc2)COC1
inactive: [1] 5.25% | [2] -7.45% | [3] -1.65% | [4] -9.85% | [5] -7.45% | [6] -5.35%

O=C(/C=C/c1ccccc1)[c-]1[c-][c-][c-][c-]1.[Fe].[c-]1[c-][c-][cH-][c-]1
inactive: [1] 10.9% | [2] 11.6% | [3] 9.05% | [4] 8.1% | [5] 13.8% | [6] 13.2%

O=C1c2ccccc2C(=O)c2c1oc1c2ccc2ccccc21
inactive: [1] -8.15% | [2] 7% | [3] -4.35% | [4] -16.1% | [5] -5.25% | [6] 8.5%

O=C1c2cc(Cl)ccc2NC(=NC2CCCC2)C2CSCN12 (stereo not given)
inactive: [1] 7.8% | [2] -13.2% | [3] 2.8% | [4] -6.35% | [5] -22.8% | [6] 16.6%

N#CCCCCN1CCOCC1
inactive: [1] 10.3% | [2] -7.5% | [3] -21.7% | [4] 22.1% | [5] -8.9% | [6] 20.7%

CNc1ncnc2nc(C)c(C)nc12
inactive: [1] -14.1% | [2] 35.6% | [3] -7.4% | [4] 8.4% | [5] -6.05% | [6] 18.7%

COc1ccc2c(c1OC)C1(CCN(C)C)CC(O)CCC1C=C2 (stereo not given)
inactive: [1] 20.4% | [2] 7.95% | [3] 5.75% | [4] -4.6% | [5] 13.2% | [6] 18.1%

CCC(/C=C\C(C)C1CCC2C3CC=C4CC(OC)CCC4(C)C3CCC12C)C(C)C (stereo not given)
inactive: [1] 25.2% | [2] 5.1% | [3] -3.4% | [4] 20.6% | [5] -3.5% | [6] 9.05%

COC1/C=C/OC2(C)Oc3c(C)c(O)c4c(O)c(c(/C=N/N5CC(C)N(C(=O)c6ccccc6)C(C)C5)c(O)c4c3C2=O)NC(=O)C(C)=C/C=C/C(C)C(O)C(C)C(O)C(C)C(OC(C)=O)C1C (stereo not given)
inactive: [1] -5.8% | [2] -13.6% | [3] -23.8% | [4] 24.6% | [5] 25.2% | [6] 5.45%

Nc1nc2c(c(-c3ccc(F)cc3)n1)COC/C2=C\c1ccc(F)cc1
inactive: [1] 31.5% | [2] 24% | [3] 15.2% | [4] 22.1% | [5] 40.8% | [6] 19.6%

CCOC(=O)c1sc(N)nc1C
inactive: [1] -17.8% | [2] -12.2% | [3] -17.2% | [4] -21.9% | [5] -11.5% | [6] 0.35%

CNC(=O)OCc1c(COC(=O)NC)c2n(c1C)CCS2(=O)=O
inactive: [1] -1.25% | [2] -18.3% | [3] -8.15% | [4] -9.95% | [5] 0.35% | [6] 15.2%

CC(=O)Oc1ccc(Nn2c3ccccc3c3ccccc32)c(C)c1
inactive: [1] 56.6% | [2] 47.9% | [3] 36.1% | [4] 54.6% | [5] 41.4% | [6] 43%

O=C(O)C1C2CCC3C(C(=O)O)C3C21 (stereo not given)
inactive: [1] -2.7% | [2] 18.6% | [3] -4.95% | [4] -40.2% | [5] 11.7% | [6] -0.8%

COc1cc2c(cc1OC)C(=O)Cc1ccc3c(c1CN(C)CC2)OCO3
inactive: [1] -19.9% | [2] -42.7% | [3] -21.7% | [4] 2.7% | [5] -40.5% | [6] -17.9%

CC1C=C(OC(=O)c2ccccc2)C(=O)C(n2cc(F)c(=O)n(C(=O)c3ccccc3)c2=O)O1 (stereo not given)
inactive: [1] 43.2% | [2] 47.3% | [3] 68.7% | [4] 0.1% | [5] -1.25% | [6] 15.6%

CC(=O)CCCCc1ccccc1
inactive: [1] -1.45% | [2] -8.45% | [3] -9.3% | [4] -71.6% | [5] -9.2% | [6] -1%

Cc1ccc(S(=O)(=O)N/N=C(\C(=O)Nc2cccc([N+](=O)[O-])c2)c2nc3ccc([N+](=O)[O-])cc3[nH]c2=O)cc1
inactive: [1] -3% | [2] -6% | [3] 3.65% | [4] 7.4% | [5] -3.1% | [6] 2.2%

CC(C)=CCC/C(C)=C/CO
inactive: [1] -48.8% | [2] -27.8% | [3] -3.55% | [4] 35.1% | [5] -47.8% | [6] -14.2%

NC(N)=Nc1cccc2c1CC=CC2
inactive: [1] 0.2% | [2] -3.45% | [3] -5.3% | [4] -5.7% | [5] 2% | [6] -0.2%

CCn1c2c(c3ccccc31)[C@@H](c1ccc(Cl)cc1)CC1C(=O)N(c3ccccc3)C(=O)C21 (stereo not given in full)
inactive: [1] 17.8% | [2] 33.3% | [3] 14.8% | [4] -8.05% | [5] 38.4% | [6] 35.5%

NC(Cc1cc(I)c(O)c(I)c1)C(=O)O (stereo not given)
inactive: [1] -0.95% | [2] -6.05% | [3] -12.6% | [4] 8.2% | [5] 8.3% | [6] 1.35%

O=C1CC2C(=O)N(Cc3ccccc3)C(=O)C2C(=O)N1 (stereo not given)
inactive: [1] -3.1% | [2] -12.9% | [3] -5.3% | [4] 1.85% | [5] -3.1% | [6] 1.25%

CNc1nc(NC)nc(-c2ccccc2)n1
inactive: [1] -25.2% | [2] -16.1% | [3] -26.9% | [4] -55% | [5] -22.6% | [6] -22.9%

CC(C)CCCOC(=O)c1ccccc1
inactive: [1] 3.05% | [2] -6.5% | [3] -1.65% | [4] -3.2% | [5] 21.6% | [6] -1%

O=c1cc(-c2ccccc2)[nH]c2nccn12
inactive: [1] -55% | [2] -27.1% | [3] -53.1% | [4] -57.5% | [5] 5.85% | [6] -58.7%

CC(C)=CCNc1ncnc2c1ncn2CCC(=O)OC(C)(C)C
inactive: [1] -9.75% | [2] -3.2% | [3] -3.7% | [4] -15.9% | [5] 10.1% | [6] 1.55%

Cc1ccc(S(=O)(=O)NC(=O)Nc2c(-c3nc4ccccc4s3)[n+]([O-])c3ccccc3[n+]2[O-])cc1
inactive: [1] 27.8% | [2] 5.5% | [3] 15.2% | [4] 30.4% | [5] 10.1% | [6] 18.9%

NC(CC1C(=O)Nc2ccccc21)C(=O)O (stereo not given)
inactive: [1] -32.5% | [2] -14.9% | [3] -11.3% | [4] -60.6% | [5] -0.8% | [6] -8.9%

Cc1ccc(S(=O)(=O)Nn2c(O)c(C#N)c(-c3ccc(N(C)C)cc3)c(C#N)c2=O)cc1
inactive: [1] -6.7% | [2] -20.1% | [3] -44.5% | [4] 1.7% | [5] -19.1% | [6] -20.9%

Cc1ccc2nc(C(O)C(O)C(O)CO)[nH]c2c1 (stereo not given)
inactive: [1] -11.3% | [2] -14.9% | [3] 10.7% | [4] -11.6% | [5] -25.7% | [6] -12.7%

O[C@@H]1C=C(c2ccccc2)[C@H](c2ccccc2)C1
inactive: [1] -3% | [2] 9.6% | [3] 9.65% | [4] -7.9% | [5] -19.8% | [6] -1.15%

COc1ccc(/C(Cl)=C(\CNc2ccccn2)c2ccccc2)cc1OC
inactive: [1] -14.4% | [2] -21.9% | [3] -39.9% | [4] -22.7% | [5] 2.3% | [6] -34.1%

CCCCCCCCCCCCCCCCC(C)=O
inactive: [1] 2.2% | [2] 20.6% | [3] 5% | [4] -16.6% | [5] 21.9% | [6] -11.7%

COC(OC)C1CC=CCCC1C(=O)O (stereo not given)
inactive: [1] 17.1% | [2] 16.8% | [3] 11.7% | [4] -0.4% | [5] 14.2% | [6] -8.65%
